Experimental data published in PubChem BioAssay (NCI).
This is part of a sample that, as a whole, favours compounds with a hit. Of some 83,000 tested, about 20% had one in any assay.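 Negative percent growth values reflect cell death: -40 means 40% of the cells present at the start died, and -100 means all died.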 Calls of active or inactive are those of the source. Rule for the calls: active = growth percent below 10; inactive = the rest.

test system: MDA-MB-468 breast; assay: NCI-60 one-dose screen, 48 h (100 = growth as untreated, 0 = no growth, -100 = all killed); details: 10 µM unless noted

**Q.** `O=C(NC1CCNCC1)c1[nH]ncc1NC(=O)c1c(Cl)cccc1Cl` was tested. Which growth did it give?
**A.** The growth was -37.2% (active).

**Q.** For `Cc1ccc2c(C(C[N+](=O)[O-])c3ccccc3)c(-c3ccccc3)[nH]c2c1` (stereo not drawn), which growth is on record?
**A.** Its growth is -9.08% [9.5 µM] (active).

**Q.** For `Cc1c(C(=O)Nc2ccccc2F)sc2c(=O)[nH]cnc12`, which growth is on record?
**A.** The growth was 106% (inactive).
